# In ChEMBL document CHEMBL3433997, “St. Jude Leishmania screening dataset” (2016):
# Tests used:
# Assay type in all cases: functional
# [1] = target: Solute carrier family 2, facilitated glucose transporter member 1 (Homo sapiens) (UniProt P11166); test: ST_JUDE_LEISH: Cytotoxicity at 2uM final concentration against transgenic Leishmania Mexicana promastigotes LmGLUT1 that are glucose transport deficient and complemented with the human glucose transporter GLUT1. Activity is measured by DNA content using SYBR green in vitro
# Chain of Solute carrier family 2, facilitated glucose transporter member 1 (Homo sapiens) (P11166 whole entry): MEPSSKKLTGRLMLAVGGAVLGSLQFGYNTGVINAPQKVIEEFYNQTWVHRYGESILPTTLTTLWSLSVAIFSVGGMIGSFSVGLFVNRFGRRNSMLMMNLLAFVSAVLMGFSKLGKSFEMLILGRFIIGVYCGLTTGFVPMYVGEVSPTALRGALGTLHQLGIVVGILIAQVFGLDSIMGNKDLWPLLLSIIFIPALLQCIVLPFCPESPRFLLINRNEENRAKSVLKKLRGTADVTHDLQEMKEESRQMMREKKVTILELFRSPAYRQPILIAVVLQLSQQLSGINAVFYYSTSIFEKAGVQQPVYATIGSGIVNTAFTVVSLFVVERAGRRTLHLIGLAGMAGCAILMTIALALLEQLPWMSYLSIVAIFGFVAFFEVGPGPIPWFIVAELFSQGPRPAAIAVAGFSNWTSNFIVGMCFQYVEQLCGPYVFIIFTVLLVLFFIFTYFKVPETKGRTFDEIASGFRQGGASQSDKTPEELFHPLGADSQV
# [2] = target: Hexose transporter 1 (Plasmodium falciparum) (UniProt O97467); test: ST_JUDE_LEISH: Cytotoxicity at 2uM final concentration against transgenic Leishmania Mexicana promastigotes LmPfHT that are glucose transport deficient and complemented with the Plasmodium falciparum hexose transporter. Activity is measured by DNA content using SYBR green in vitro
# [3] = target: Glucose transporter (Leishmania mexicana) (UniProt O61059); test: ST_JUDE_LEISH: Cytotoxicity at 2uM final concentration against transgenic Leishmania Mexicana promastigotes LmGT2 that are glucose transport deficient and complemented with the L. Mexicana glucose transporter 2. Activity is measured by DNA content using SYBR green in vitro
Compound,inhibition [1],inhibition [2],inhibition [3]
Cc1ccc2[nH]c(C)cc(=NN=Cc3cccc(Cl)c3)c2c1,2.87%,0.92%,2.31%
O=S(=O)(NCCN1CCCC1)c1ccc(-c2ccc(CNC3Cc4ccccc4C3)cc2)cc1F,6.55%,13.9%,5.36%
Nc1c(Cl)cc(C(O)CNCCCCCCOCCC=C2CCOCC2)cc1Cl (centres undefined),-0.91%,0.32%,-1.31%
OC1CCCN(Cc2ccc(-c3ccc(-c4nc5cc(F)ccc5[nH]4)s3)cc2)C1 (centres undefined),3.05%,2.51%,1.76%
Cc1cc(=O)c2cc(Oc3ccc(OC(F)(F)F)cc3)ccc2[nH]1,-0.06%,0.96%,-1.19%
CN(C)CC1CCCN1Cc1ccccc1-c1cnn(C)c(=O)c1Oc1cccc(C#N)c1 (centres undefined),1.03%,1.03%,3.52%
O=C(/C=C/c1ccc(Cl)c(Cl)c1)NCCCCCCN1CCN(C(=O)Nc2cc(Cl)nc(Cl)c2)CC1,2.96%,2.93%,2.49%
CC(CN(C)C)C(=O)Nc1cccc(-c2cccc(-c3nc4cc(F)ccc4[nH]3)c2)c1 (centres undefined),-2.1%,-1.06%,-3.91%
Cc1cc(O)c(CN2CCN(Cc3cccs3)CC2)cc1C(C)C,-0.44%,0.02%,2.94%
O=C(Nc1cccc(-c2ccc(-c3nc4cc(F)ccc4[nH]3)s2)c1)c1cccnc1,5.68%,4.85%,3.13%
Fc1ccc2[nH]c(-c3ccc(-c4ccc(CN5CCCCC5)cc4)s3)nc2c1,5.07%,4.14%,1.79%
O=S(=O)(Nc1ccc(CCN2CCCCC2CCN2CCCC2)cc1)c1ccc(-c2ccccc2)cc1 (centres undefined),9.09%,14.3%,3.63%
CN(C)C(=S)N/N=C1/C(=O)Nc2ccc(OC(F)(F)F)cc21,1.94%,1.64%,0.75%
